Data from PubChem BioAssay AID1159580 (chemical genetic matrix, 2015).
About 2,000 (36%) of roughly 5,500 compounds were called active. Roughly 18% stayed inconclusive and do not appear here. No stated cut-off is given here; in the data, active means normalized growth mostly below about 0.91 (no sharp cut-off); inconclusive means no clear call, values can overlap the other calls; inactive means mostly above about 0.92. The list shows a part of the results.

Assay: chemical genetic growth profiling, strain panel (AID 1159580);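 further: tested at 20 µM; growth read once vehicle control cultures reached saturation at 30 °C; 1 = growth at the plate median or of vehicle wells; lower values mean less growth of the strain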
Settings: S. cerevisiae deletion strains, growth OD

Measured: normalized growth

CCN(CC)CCOCCOC(=O)C1(c2ccccc2)CCCC1
inactive: locus YAL013W, strain DEP1, active compounds read low 0.986 | locus YAL021C, strain ccr4, active compounds read low 0.986 | locus YAL026C, strain drs2, active compounds read low 0.995 | locus YAL030W, strain snc1, active compounds read low 0.992 | locus YAL040C, strain CLN3, active compounds read low 0.988 | locus YBL061C, strain skt5, active compounds read low 0.996 | locus YBR009C, strain hhf1, active compounds read low 0.997 | locus YBR023C, strain chs3, active compounds read low 0.987 | locus YBR171W, strain sec66, active compounds read low 0.987 | locus YBR231C, strain swc5, active compounds read low 0.982 | locus YBR279W, strain paf1, active compounds read low 0.995 | locus YCL011C, strain gbp2, active compounds read low 0.99 | locus YCL016C, strain dcc1, active compounds read low 0.998 | locus YCL061C, strain MRC1 (second series), active compounds read low 0.994 | locus YCL061C, strain MRC1, active compounds read low 0.989 | locus YCL069W, strain vba3, active compounds read low 0.994 | locus YCR088W, strain abp1, active compounds read low 0.981 | locus YDL005C, strain med2, active compounds read low 0.988 | locus YDL040C, strain nat1, active compounds read low 0.998 | locus YDR001C, strain nth1, active compounds read low 0.999 | locus YDR069C, strain doa4, active compounds read low 0.984 | locus YDR137W, strain rgp1, active compounds read low 0.981 | locus YDR150W, strain NUM1, active compounds read low 0.995 | locus YDR159W, strain sac3, active compounds read low 0.99 | locus YDR195W, strain ref2 0.966 | locus YDR297W, strain sur2, active compounds read low 0.989 | locus YDR334W, strain swr1, active compounds read low 0.995 | locus YDR335W, strain msn5, active compounds read low 0.996 | locus YDR392W, strain spt3, active compounds read low 1.01 | locus YEL003W, strain gim4, active compounds read low 0.999 | locus YEL037C, strain rad23, active compounds read low 0.999 | locus YEL061C, strain CIN8 (second series), active compounds read low 0.999 | locus YER002W, strain NOP16, active compounds read low 1 | locus YER015W, strain faa2, active compounds read low 0.992 | locus YER016W, strain bim1, active compounds read low 0.995 | locus YER111C, strain swi4, active compounds read low 0.985 | locus YER155C, strain BEM2 (second series), active compounds read low 0.992 | locus YFR010W, strain ubp6, active compounds read low 1 | locus YGL167C, strain pmr1, active compounds read low 0.991 | locus YGL173C, strain kem1, active compounds read low 0.999 | locus YGL227W, strain vid30, active compounds read low 0.981 | locus YGL240W, strain doc1, active compounds read low 0.998 | locus YGL253W, strain hxk2, active compounds read low 0.989 | locus YGR078C, strain PAC10, active compounds read low 0.972 | locus YGR229C, strain SMI1, active compounds read low 0.979 | locus YHR013C, strain ard1, active compounds read low 0.969 | locus YHR027C, strain rpn1, active compounds read low 0.996 | locus YHR030C, strain SLT2, active compounds read low 0.967 | locus YHR079C, strain IRE1, active compounds read low 0.975 | locus YHR142W, strain chs7, active compounds read low 0.99 | locus YJL092W, strain hpr5, active compounds read low 0.997 | locus YJL095W, strain BCK1 (second series), active compounds read low 0.992 | locus YJL095W, strain BCK1, active compounds read low 0.966 | locus YJL115W, strain asf1, active compounds read low 0.996 | locus YJL129C, strain trk1, active compounds read low 0.994 | locus YJL154C, strain vps35, active compounds read low 0.998 | locus YJL164C, strain tpk1, active compounds read low 0.977 | locus YJL166W, strain qcr8, active compounds read low 0.997 | locus YJL187C, strain SWE1, active compounds read low 0.996 | locus YJR066W, strain TOR1, active compounds read low 0.917 | locus YJR075W, strain HOC1, active compounds read low 0.99 | locus YKL160W, strain elf1, active compounds read low 1 | locus YKR026C, strain gcn3, active compounds read low 0.98 | locus YKR091W, strain srl3, active compounds read low 0.992 | locus YLL001W, strain dnm1, active compounds read low 0.994 | locus YLL026W, active compounds read low 0.99 | locus YLL041C, strain sdh2, active compounds read low 1 | locus YLR027C, strain aat2, active compounds read low 0.993 | locus YLR113W, strain HOG1, active compounds read low 0.931 | locus YLR221C, strain rsa3, active compounds read low 0.987 | locus YLR258W, strain gsy2, active compounds read low 0.979 | locus YLR262C, strain YPT6 (second series), active compounds read low 0.947 | locus YLR320W, strain mms22, active compounds read low 0.99 | locus YLR342W, strain FKS1, active compounds read low 0.987 | locus YLR357W, strain rsc2, active compounds read low 0.975 | locus YLR370C, strain arc18, active compounds read low 0.998 | locus YLR384C, strain iki3, active compounds read low 0.992 | locus YML120C, strain ndi1, active compounds read low 0.989 | locus YMR058W, strain fet3, active compounds read low 0.999 | locus YMR125W, strain sto1, active compounds read low 0.987 | locus YMR129W, active compounds read low 0.997 | locus YMR205C, strain PFK2, active compounds read low 0.986 | locus YMR231W, strain pep5, active compounds read low 0.996 | locus YMR307W, strain GAS1, active compounds read low 0.986 | locus YNL071W, strain lat1, active compounds read low 1.02 | locus YNL175C, strain NOP13, active compounds read low 1.02 | locus YNL183C, strain NPR1, active compounds read low 0.915 | locus YNL197C, strain WHI3, active compounds read low 0.994 | locus YNL209W, strain ssb2, active compounds read low 0.998 | locus YNL224C, strain SQS1, active compounds read low 1 | locus YNL248C, strain rpa49, active compounds read low 1.01 | locus YNL322C, strain KRE1 (second series), active compounds read low 0.99 | locus YNL322C, strain KRE1, active compounds read low 1.01 | locus YNR049C, strain mso1, active compounds read low 0.989 | locus YOR001W, strain rrp6, active compounds read low 0.994 | locus YOR070C, strain gyp1, active compounds read low 0.999 | locus YOR080W, strain dia2, active compounds read low 0.989 | locus YOR083W, strain WHI5 (second series), active compounds read low 0.996 | locus YOR083W, strain WHI5, active compounds read low 1 | locus YOR106W, strain vam3, active compounds read low 1.02 | locus YOR231W, strain MKK1, active compounds read low 0.983 | locus YOR265W, strain rbl2, active compounds read low 0.988 | locus YOR270C, strain vph1, active compounds read low 0.999 | locus YOR290C, strain snf2, active compounds read low 0.992 | locus YPL051W, strain arl3, active compounds read low 0.989 | locus YPL055C, strain LGE1, active compounds read low 0.996 | locus YPL078C, strain atp4, active compounds read low 0.994 | locus YPL106C, strain sse1, active compounds read low 0.995 | locus YPL240C, strain hsp82, active compounds read low 0.995 | locus YPL241C, strain CIN2, active compounds read low 0.995 | locus YPL256C, strain CLN2, active compounds read low 0.959
